# Key:
# Assay in all cases: PBM binding z-score (relative to random genomic background probes); higher = stronger binding; sequences stand for … in GC…GCGATTGACAGCGTAGAATGAAGG
# [1] = test system: PPARg:RXRa DBDmut IVT, anti-RXR (DBD mutation: RXRa K156A/R161A, NR concentration 270 nM, RXRa partner concentration 90 nM)
# In short: (§1)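 Custom Agilent 4×180K protein-binding microarrays carried double-stranded probes, each with a 34-nt variable region. These regions held direct-repeat seeds, single-nucleotide variants, half-site ablations and random human genomic background sequences. Ligand-free nuclear receptor dimers were incubated on the arrays for 1 h, antibodies against each partner (one per run) detected binding, and scanned fluorescence was regression-normalized. Binding z-scores take the random background probes as reference.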
# [2] = test system: PPARg:RXRa IVT, anti-PPARg (NR concentration 270 nM, RXRa partner concentration 90 nM)
# In short: as §1
# [3] = test system: PPARg DBDmut:RXRa IVT, anti-PPARg (DBD mutation: PPARg1 K132A/R137A, NR concentration 270 nM, RXRa partner concentration 90 nM)
# In short: as §1
# [4] = test system: PPARg DBDmut IVT, anti-PPARg (DBD mutation: PPARg1 K132A/R137A, NR concentration 270 nM)
# In short: as §1
# [5] = test system: PPARg homodimer (NR concentration 180 nM)
# In short: as §1
# [6] = test system: PXR:RXRa (NR concentration 270 nM, RXRa partner concentration 90 nM)
# In short: as §1
# [7] = test system: PXR homodimer (NR concentration 270 nM)
# In short: as §1
# [8] = test system: RARa:RXR (NR concentration 270 nM, RXRa partner concentration 90 nM)
# In short: as §1
# [9] = test system: RARa homodimer (NR concentration 270 nM)
# In short: as §1
# [10] = test system: RARb:RXRa (NR concentration 270 nM, RXRa partner concentration 90 nM)
# In short: as §1
# [11] = test system: RARb homodimer (NR concentration 270 nM)
# In short: as §1
# [12] = test system: RARg:RXRa (NR concentration 270 nM, RXRa partner concentration 90 nM)
# In short: as §1
# [13] = test system: RARg homodimer (NR concentration 270 nM)
# In short: as §1
# [14] = test system: RXRa DBDmut IVT, anti-RXR (DBD mutation: RXRa K156A/R161A, NR concentration 90 nM)
# In short: as §1
# [15] = test system: RXRa homodimer (NR concentration 180 nM)
# In short: as §1
# [16] = test system: THRa:RXRa (NR concentration 90 nM, RXRa partner concentration 90 nM)
# In short: as §1
# [17] = test system: THRa homodimer (NR concentration 90 nM)
# In short: as §1
# [18] = test system: VDR:RXRa (NR concentration 270 nM, RXRa partner concentration 90 nM)
# In short: as §1
# [19] = test system: VDR homodimer (NR concentration 270 nM)
# In short: as §1
Sequence,PBM binding z-score [1],PBM binding z-score [2],PBM binding z-score [3],PBM binding z-score [4],PBM binding z-score [5],PBM binding z-score [6],PBM binding z-score [7],PBM binding z-score [8],PBM binding z-score [9],PBM binding z-score [10],PBM binding z-score [11],PBM binding z-score [12],PBM binding z-score [13],PBM binding z-score [14],PBM binding z-score [15],PBM binding z-score [16],PBM binding z-score [17],PBM binding z-score [18],PBM binding z-score [19]
ATCTCTAGGTAAGACTCACTTCAGTGAAGAACGC,1.59,1.19,0.772,1.01,0.77,-0.228,0.171,-0.265,0.334,-0.0456,-0.0357,-0.204,0.301,0.173,-0.184,0.282,0.429,0.175,-0.111
ACAGACAGGTGCTGAAGGTAACTCAGGCTATCAT,-0.133,-0.503,-0.162,0.258,-0.279,-0.445,-0.113,-0.341,-0.406,-0.476,-0.511,-0.0198,0.00684,-0.376,-0.0891,0.3,-0.356,-0.264,-0.984
ACAGATAGGTGAGTGAAGGTAACTCAGCTGGACG,1.53,1.14,0.306,-0.218,0.357,-0.303,-0.159,0.0919,-0.566,0.558,0.126,0.246,0.547,-0.347,0.347,1.65,-0.341,-0.335,-0.149
TGAATGAGGATATAAGATCAGGGAACGTTGCAAA,-0.556,0.057,0.56,0.888,0.688,-0.114,0.099,0.0893,0.416,-0.402,-0.689,0.125,0.402,-0.562,0.189,0.534,-0.316,-0.113,-0.0248
TCACCAAGGTGAAGGTCGTTGATCCCTCTGTAGA,2.46,2.65,0.477,0.105,-0.15,1.61,0.00737,1.94,-1.46,2.27,1.71,1.55,1.08,0.927,2.01,2.27,0.819,1.34,0.342
TCTTGTAGACCAAAGGTTAAGAAAGCCGAAGCCT,2.06,3.9,0.87,0.749,0.811,1.58,-0.8,2.39,-0.178,2.03,1.34,1.88,0.82,0.533,2.54,1.3,-0.878,0.807,-0.489
ACAGACAGGTGATGAAGGTCACTCAGGCTATCAT,0.771,1.97,0.688,0.177,2.08,2.81,2.02,2.83,0.664,3.03,3.75,3.15,2.94,0.355,2.67,2.81,0.677,4.67,1.51
CCGACTGGGGCTTAAGGTTACCATAAGCCAGCCC,0.244,0.428,-1.39,-1.88,0.217,0.141,-0.395,1.08,-0.504,0.868,0.796,0.272,0.0964,-0.55,0.688,2.53,1.94,-0.156,-0.232
CCTCGGAGGACAGAAGGTCTGAGCTGTCCGCTTT,0.154,-0.94,-1.16,-2.11,-0.0745,-0.674,-0.886,-0.544,-0.761,0.519,-0.106,-0.159,0.14,-0.0896,-0.825,-0.0206,-0.537,-0.624,-0.369
CAAACTAGGTCATTGACAGGACAGTGAATAGTAA,8.37,8.3,2.39,1.76,2.3,1.73,0.252,2.35,0.262,3.75,2.83,4.74,4.67,2.28,2.89,2.91,1.01,2.42,1.51
CCTAGCAAGCCAGGGTCACTCAAGCATTTCGCTT,-0.127,0.222,-0.962,-1.46,0.888,2.78,0.054,3.42,-0.000742,2.41,2.62,2.97,2.62,0.907,3.86,3.03,1.1,2.8,1.69
CCTATTAGTTGGCCATAAGGGCAACCGAAGCTCG,0.405,0.608,0.65,-0.464,0.599,0.101,0.238,0.307,0.354,1.11,1.46,0.564,0.624,0.223,0.155,1.3,0.895,0.196,0.172
CCGACTGGGGCACAGGTTACCATACTCAGTACGA,3.76,4.97,-0.354,-0.501,1.14,0.174,-0.362,0.462,0.15,1.07,1.07,1.02,0.906,-0.122,0.761,0.272,-0.26,-0.165,-0.0992
CCTCGGAGGACAACAGGAGGTCAGATCTGCCAGA,0.382,0.149,-0.732,-1.41,1.21,2.05,0.364,2.18,0.26,2.81,3.64,3.34,3.12,0.415,1.59,2.81,1.03,1.72,1.28
CCGACTGGGGCATGGTTACCATAACGCACAGCCA,2.18,2.5,-0.776,-0.933,-0.129,-0.696,-0.585,-0.433,-0.847,0.396,-0.189,-0.0426,0.399,-0.99,-0.131,-0.641,-0.739,-0.609,-0.781
ATCGAAAGGTCGTGGTGAGTATAGAGAAAGGGAA,1.03,2.12,1.47,1.03,1.89,3.3,0.954,3.84,1.77,4.27,2.85,4.45,3.8,1.52,4.79,2.82,0.58,3.85,1.23
CCTCGGAGGACAACAGGAGGTCCGAGCTGCCAGA,-0.427,-0.95,-1.85,-2.01,-0.576,-0.914,-0.768,-0.793,-0.318,1.1,0.279,0.372,0.854,-0.16,-0.455,0.4,-0.324,-0.665,-0.197
TCAAGTAGGTTAGTCGGGGCATTCAGCCAACATA,4.81,4.14,0.386,1.15,1.35,0.801,0.708,0.739,0.814,0.917,0.846,0.431,0.362,1.46,0.586,1.26,0.656,2.43,0.907
CGAACTAGGTCATTGACAGGACAGAGAATAGTAA,8,8.14,4.58,3.51,2.33,1.5,-0.262,2.19,0.528,3.65,2.47,4.41,4.12,2.25,2.5,2.8,0.787,2.18,1.26
TCTAGTTGGTCAAAGTTCACACACTCGAAATGCG,2.57,4.89,1.12,1.12,3.54,5.09,4.01,5.1,2.77,3.83,4.37,4.88,4.04,2.68,4.73,2.62,1.04,4.44,4.58
ATCTCTATGTAAAGTTCAGTGAAAGATCGATAGA,-0.231,0.863,0.912,1.04,1.11,1.92,2.03,1.18,1.46,2.55,2.23,2.06,2.29,1.3,1.08,0.757,-0.304,1.26,2.03
ACAGACAGGTGAGTGAAGGTATCTCAGCTGGACG,0.178,0.541,-0.168,-1.07,-0.226,-0.609,-0.293,-0.438,-0.61,0.255,-0.269,-0.0868,0.333,-0.121,0.228,-0.00206,-0.781,-0.617,-0.981
TCTCGGAGCACACGAAAGGTCAGAGCTCGACATC,0.786,0.883,-0.964,-0.475,2.57,3.52,-0.0353,4.12,0.999,3.45,4.06,3.96,3.53,0.437,3.98,2.41,-0.342,2.26,-0.387
GCTTACGGGTCAAAGGTTATACCATGAATAGAAT,4.59,6.16,1.82,1.93,2.73,6.11,0.691,8.2,0.701,4.64,3.74,6.93,4.71,2.59,9.41,4.17,0.206,5.75,1.77
CGTCCAAGGTCAGCAGGTCAGTGACAGCGACGTG,3.56,3.56,-0.271,-0.196,4.58,3.79,0.701,5.22,2.42,5.27,5.12,6.43,7.03,2.63,5.26,3.87,2.43,4.1,2.08
ACAGACATGTGATGAAGGTAACTCAGGCTATCAT,-0.334,0.139,0.595,0.868,-0.0569,-0.448,-0.319,-0.161,-0.142,-0.338,-0.417,0.0722,0.176,0.00385,0.168,0.492,-0.106,-0.214,-0.35
TCTCGGAGGACACGAAAGGTCAGAGCCCGACATC,1.33,1.82,-0.244,-0.279,3.83,3.99,0.732,4.46,1.38,4.29,4.82,4.91,5.5,0.988,3.95,3.67,1.25,3.26,1.26
CAAACTAGGTCACAGAGGTCAAAGTCCGTGCGTA,8.82,9.1,2.19,1.15,5.68,6.96,11.2,7.51,3.31,5.25,5.8,7.58,7.69,3.5,8.16,4.79,3.15,8.16,7.24
CCAGACAGGTGAGAAGATAACTCAGCCTCGATTA,0.896,0.216,-0.0942,-0.455,0.364,0.081,0.476,0.117,0.792,0.241,-0.0712,0.21,0.586,0.0832,0.262,-0.0838,-0.477,0.035,-0.188
TTACCTAGGTGAGCTGAGGTCGTTGATCCAACTC,3.01,3.01,-0.362,0.266,0.32,3.55,0.214,1.94,-1.28,0.93,1.32,0.757,0.325,0.055,1.01,4.18,2.11,3.05,1.73

# From the supplement of paper PMC6555819
